Experimental data: PubChem BioAssay AID686979 (National Center for Advancing Translational Sciences (NCATS), 2013)
“And” between values parts separate entries of the source, which are not always exact repeats. Equal values may be shown once. In all, about 420,000 compounds went through this assay and about 50,000 (12%) were called active. About 26% were inconclusive and are not listed. Calls follow the shape of the dose curve; as a rule, active = well fitted inhibition curve with a large enough effect; inconclusive = small, poorly fitted or top-dose-only effect; inactive = flat fitted curve, though single readings scatter. The list comes from a sample in which actives are over-represented; it also holds similar structures and randomly drawn compounds. Where a call stands in place of a potency, no number is given. Some compounds were tested as several samples or in several runs, with calls that do not always agree.
Potency is read from the fitted curve at half-maximal effect.

Assay: qHTS for Inhibitors of human tyrosyl-DNA phosphodiesterase 1 (TDP1): qHTS in cells in presence of CPT; also: nearly all actives have a fitted effect of over 55% in size
Conditions: chicken DT40 Tdp1-/-;hTDP1 cells + 20 nM CPT, ATP luminescence, 48 h; series mostly up to 46.2 µM
In short: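 Chicken DT40 Tdp1-/- cells complemented with human TDP1, 400 cells/well, exposed to compounds plus 20 nM camptothecin for at least 48 h at 37 C; viability read as ATP content by CellTiter-Glo luminescence.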
In the case of `COc1ccc(CN(Cc2ccc(OC)cc2)C(=O)c2cccs2)cc1`, the Potency is reported as “inactive”.
In the case of `Cc1cccc(-n2c(=O)c3c(c4cc(C)ccc4n3C)n(CC(=O)Nc3ccccc3Cl)c2=O)c1`, the Potency is reported as “inactive”.
In the case of `COc1ccc(Cl)cc1-n1c(=S)sc2c(=O)n(-c3ccc(F)cc3)c(SCC(=O)O)nc21`, the Potency is reported as “inactive”.
For `Cc1nn(C)c(C)c1S(=O)(=O)N1CCc2ccccc21`, the Potency was “inactive”.
With `CCN(CC)N=Nc1cccc(NC(C)=O)c1` the Potency was 11.6 µM (active).
With `Cc1ccc(CN(CC(=O)NCC2CCCO2)S(=O)(=O)c2ccc(C)cc2)cc1` (centres undefined) the Potency was “inactive”.
With `Cc1ccc2c(c1)N(CC(=O)NCCCN1CCCCC1)C(=O)c1cccnc1O2` the Potency was “inactive”.
For `Cc1cc(N2CCN(C)CC2)nc2ccc(NC(=S)N3CCOCC3)cc12`, the Potency was “inactive”.
In the case of `COC(=O)/C(=C\Nc1ccccc1)NC(=O)c1ccc(Cl)cc1Cl`, the Potency is reported as “inactive”.
In the case of `Cc1cc(Nc2ccccc2)nc(N)n1`, the Potency is reported as “inactive”.
With `CCOC(=O)N1CCN(C(=O)c2cc3c(-c4ccc(Cl)cc4)nn(C)c3s2)CC1` the Potency was 16.4 µM (active).
In the case of `Cc1noc(C)c1NC(=O)Nc1ccc2c(c1)C(=O)N([C@H](C)CO)C[C@H](C)[C@@H](CN(C)C(=O)Nc1ccccc1)O2`, the Potency is reported as “inactive”.
For `CCN(CC(=O)Nc1ccc2c(c1)OCCO2)Cc1cc(=O)oc2cc(C)c(C)cc12`, the Potency was “inactive”.
For `CCN1CCN(C(c2ccc(C)cc2)c2c(O)cc(C)n(Cc3ccco3)c2=O)CC1` (centres undefined), the Potency was “inactive”.
For `COC(=O)c1ccc(CSc2ccc(S(=O)(=O)N3CCCCC3)cn2)cc1`, the Potency was “inactive”.
In the case of `COc1ccccc1N(CC(=O)Nc1c(C)n(C)n(-c2ccccc2)c1=O)S(=O)(=O)c1ccccc1`, the Potency is reported as “inactive”.
For `Cc1c(OC(C)C(=O)NCC2CCC(C(=O)O)CC2)ccc2c1oc(=O)c1ccccc12` (centres undefined), the Potency was “inactive”.
With `Cc1cccc(OCC(=O)Nc2ccccc2F)c1` the Potency was “inactive”.
For `CCOc1ccc(-c2cc3c(=O)n(CC(=O)NCc4ccc(OC)cc4)ccn3n2)cc1`, the Potency was “inactive”.
For `COc1cc2c(cc1OC)C(Cc1cc(OC)c(OC)cc1[N+](=O)[O-])=NCC2`, the Potency was 5.17 µM (active).
With `CCc1ccc(-n2nc(C)c3c(C)cc(=O)n(CC(=O)Nc4ccc(F)cc4C)c32)cc1` the Potency was “inactive”.
For `COc1cc(OC)c(/C=C/c2ccnc3ccccc23)c(OC)c1`, the Potency was 10 µM (active).
With `Cc1cc(C)cc(OCC(=O)Nc2ccc(S(=O)(=O)Nc3ccccn3)cc2)c1` the Potency was “inactive”.
With `O=C(COc1ccccc1Cl)N1CCCCCCC1` the Potency was “inactive”.
For `CN(C)c1ccc(/C=C/C=C/c2ccnc3ccccc23)cc1`, the Potency was 1.78 µM (active).
With `CC(=O)Nn1cc2c(=O)n(C)c(=O)n(C)c2c1` the Potency was “inactive”.
In the case of `COc1ccc(-c2nc3ccccc3o2)cc1NC(=O)c1cc([N+](=O)[O-])ccc1N1CCOCC1`, the Potency is reported as “inactive”.
In the case of `COc1ccc(OC)c(NC(=O)c2ccc3c(c2)C(=O)N(c2ccc(OC(C)=O)cc2)C3=O)c1`, the Potency is reported as “inactive”.
With `COc1ccccc1CC(=O)Nc1ccc([N+](=O)[O-])cc1OC` the Potency was “inactive”.
For `CC(=O)c1c(C)n(S(=O)(=O)c2ccc(Cl)cc2)c2ccc(NS(=O)(=O)c3ccc(Cl)cc3)cc12`, the Potency was 10.3 µM (active).
In the case of `O/N=C(\C[n+]1ccccc1)c1ccc(Br)cc1`, the Potency is reported as “inactive”.
For `CC(C)NC(=O)c1ccccc1S(=O)c1ccccc1C#N` (centres undefined), the Potency was “inactive”.
In the case of `Cc1ccc(OC(=O)c2c(C)nn(-c3ccccc3)c2C)cc1`, the Potency is reported as “inactive”.
For `COc1ccc(C(=O)Nc2ccc(-n3nncc3-c3ccccc3)cc2)cc1OC`, the Potency was 3.66 µM (active).
With `CCOc1ccccc1C1CC(c2cccc(NS(C)(=O)=O)c2)=NN1C(=O)c1ccccc1` (centres undefined) the Potency was “inactive”.
In the case of `CCCCCn1nnnc1-c1nc2cc3ccccc3cc2[nH]c1=O`, the Potency is reported as 4.11 µM (active).
In the case of `Cc1ccc(-c2nc3c(C)cc(Br)cn3c2Cc2ccccc2)cc1`, the Potency is reported as “inactive”.
In the case of `COc1ccc(NC(=O)c2cc(=O)[nH]c3ccccc23)cc1S(=O)(=O)N1CCOCC1`, the Potency is reported as “inactive”.
In the case of `O=C(Nc1ccc(CN2CCOCC2)cc1)c1cc(Cl)ccc1Cl`, the Potency is reported as “inactive”.
For `O=C(COc1ccc(Cl)cc1Cl)NCCCNC(=O)c1cnccn1`, the Potency was “inactive”.
In the case of `CCOc1ccccc1NC(=O)Cn1ncc2ccc([N+](=O)[O-])cc21`, the Potency is reported as “inactive”.
In the case of `O=C(Nc1cccc(Cl)c1)c1csnn1`, the Potency is reported as “inactive”.
In the case of `COc1ccc(C(N)c2csc(NC(=O)Nc3cccc(C(F)(F)F)c3)n2)cc1` (centres undefined), the Potency is reported as 18.4 µM (active).
For `Cc1ccc(S(=O)(=O)N2CCC(C(=O)NCC3CCCO3)CC2)cc1` (centres undefined), the Potency was “inactive”.
With `CCOc1ccc(NC(=O)CN(C)C(=O)c2c(C)noc2C)cc1OCC` the Potency was “inactive”.
With `CCC(Sc1nc2n[nH]c(C)c2c(=N)n1-c1ccccc1Cl)C(=O)N(CC)CC` (centres undefined) the Potency was 18.4 µM (active).
In the case of `C=CCNC(=O)COC(=O)CNC(=O)c1cc(Cl)cc([N+](=O)[O-])c1`, the Potency is reported as “inactive”.
In the case of `CSCCC(C(=O)NC1=NCCS1)N1C(=O)c2ccccc2C1=O` (centres undefined), the Potency is reported as “inactive”.
With `CCCOc1cc(C)c(S(=O)(=O)n2nnc3ccccc32)cc1C` the Potency was “inactive”.
In the case of `COc1ccc(N2CCN(C(=O)c3ccc4c(Cl)c5c(nc4c3)CCCC5)CC2)cc1`, the Potency is reported as “inactive and 20.6 µM (active)”.
For `CCOc1ccc(S(=O)(=O)NCCC(=O)N2CCCCCCC2)cc1`, the Potency was “inactive”.
In the case of `CN(CCc1ccccc1)C(=O)c1cccc(NC(=O)Cc2cccc(NC(=O)C3CCCN(C(=O)CCc4ccccc4)C3)c2)c1` (centres undefined), the Potency is reported as 14.6 µM (active).
With `Cc1cc(C)cc(-c2nnc(SCC(=O)NC3CC3)o2)c1` the Potency was “inactive”.
For `CC(=O)Nc1cccc(C(=O)OCC(=O)NCc2cc(C)c(O)c(C)c2)c1`, the Potency was “inactive”.
In the case of `CC(C)OC(=O)CN1C(=O)c2ccccc2C1=O`, the Potency is reported as “inactive”.
With `c1ccc(-n2nnnc2-c2cccnc2)cc1` the Potency was “inactive”.
In the case of `COC(=O)C1=C(C)Nc2ncnn2C1c1cccnc1` (centres undefined), the Potency is reported as “inactive”.
In the case of `COc1ccc(-c2nc3sc(CCNC(=O)C(C)(C)C)c(C)n3n2)cc1`, the Potency is reported as 29.1 µM (active).
In the case of `COc1ccc(CNC(=O)COC(=O)c2c(C)nn(-c3ccccc3)c2C)cc1OC`, the Potency is reported as “inactive”.
With `CC[C@]12c3[nH]c4cc(CCC(=O)N(C)C)ccc4c3CCN1C(=O)[C@@H](CC(=O)NCc1ccco1)C[C@@H]2C(=O)N1CCN(C(=O)c2ccco2)CC1` the Potency was “inactive”.
For `O=C(CSc1nc2[nH]c(=O)[nH]c(=O)c2s1)Nc1cccc(F)c1`, the Potency was “inactive”.
With `Cc1ccc2nc(COc3cccc(NC(=O)Nc4ccc(C)c(Cl)c4)c3)cc(=O)n2c1` the Potency was “inactive”.
For `CN1CCC(N(C)S(=O)(=O)c2ccc(NC(=O)c3cccc(C#N)c3)cc2)CC1`, the Potency was “inactive”.
For `CC(C)NC(=O)NC(=O)CSc1nnc(-c2ccccc2F)n1N`, the Potency was “inactive”.
In the case of `Cc1cc(C)c(-c2c(O)c3ccccc3n(C)c2=O)c(C)c1`, the Potency is reported as “inactive”.
In the case of `Cc1ccnc(NC(=O)CCNS(=O)(=O)c2ccc(C)c(C)c2)c1`, the Potency is reported as “inactive”.
With `O=C(c1cc(Cl)cc(Cl)c1)N1CCC(=O)N(C(COCc2ccccc2)Cc2ccccc2)CC1` (centres undefined) the Potency was 13 µM (active).
In the case of `Cc1ccc(N(CC(=O)NCC2CCCO2)C(=O)CNS(=O)(=O)c2ccc(Cl)cc2)cc1` (centres undefined), the Potency is reported as “inactive”.
In the case of `CCCOc1ccc(C(=O)NCCc2ccccc2)cc1`, the Potency is reported as “inactive”.
In the case of `CCNS(=O)(=O)c1ccc(CCC(=O)N2CCN(c3ccc(OC)cc3)CC2)cc1`, the Potency is reported as “inactive”.
In the case of `COCCSc1nnc(NC(=O)c2cc(OC)c(OC)cc2[N+](=O)[O-])s1`, the Potency is reported as “inactive”.
In the case of `Cc1ccc2nc(S(=O)(=O)O)[nH]c2c1`, the Potency is reported as “inactive”.
For `Cc1ccc2nc(COc3cccc(NC(=O)c4cccc(Cl)c4)c3)cc(=O)n2c1`, the Potency was “inactive”.
With `Cc1ccc(CN2CCC(CNC(=O)c3cnn(-c4ccccc4Cl)c3C3CCN(C(=O)OC(C)(C)C)CC3)CC2)cc1` the Potency was 5.8 µM (active).
For `COc1ccc(C(=S)Nc2ccccc2)cc1`, the Potency was “inactive”.
For `CCCC(=O)n1nc(NCc2ccc(OC)cc2)nc1NCc1ccc(OC)cc1`, the Potency was “inactive”.
In the case of `COc1cccc(CNC(=O)c2ccc3c(Cl)c4c(nc3c2)CCCC4)c1`, the Potency is reported as “inactive”.
In the case of `NC(N)=N/N=C/c1ccc(Cl)c([N+](=O)[O-])c1`, the Potency is reported as 11.6 µM (active).
With `CN(C(=O)COC(=O)CCCc1c[nH]c2ccccc12)c1c(N)n(Cc2ccccc2)c(=O)[nH]c1=O` the Potency was “inactive”.
With `Cc1ccc(NC(=O)CCN2C(=O)c3ccccc3C2=O)cc1C` the Potency was “inactive”.
In the case of `CCNC(=O)COc1cc(C)c(Br)c(C)c1`, the Potency is reported as “inactive”.
For `CC(C)Cc1oc(C(=O)O)cc1CN`, the Potency was “inactive”.
In the case of `CC(C)(C)OC(=O)NC(Cc1ccccc1)C(=O)NC(CSC1CCCCO1)C(=O)NN` (centres undefined), the Potency is reported as “inactive”.
In the case of `Cc1ccc(-n2c(SCC(=O)Nc3ncc(Cl)cc3Cl)nc3ccccc32)cc1`, the Potency is reported as 14.6 µM (active).
With `COc1ccc(CNCCCNCc2ccc(OC)c(OC)c2)cc1OC` the Potency was “inactive”.
In the case of `COc1cc(C(=O)NCc2nnc(SCC(=O)c3ccc(Cl)cc3)o2)cc(OC)c1OC`, the Potency is reported as “inactive”.
In the case of `Cn1c(=O)oc2cc(S(=O)(=O)CCC(=O)NCCc3ccc(Cl)cc3)ccc21`, the Potency is reported as “inactive”.
For `Cc1ccc(C(CNC(=O)Nc2cccc(C)c2)N2CCN(C)CC2)cc1` (centres undefined), the Potency was “inactive”.
For `COc1ccccc1NC(=O)CSC1=Nc2ccccc2C2=NC(CC(=O)NCc3cccs3)C(=O)N12` (centres undefined), the Potency was 20.6 µM (active).
With `NC(=O)c1ccc(NC(=O)COC(=O)c2c3c(nc4ccccc24)/C(=C\c2ccc4c(c2)OCO4)CCC3)cc1` the Potency was 11.6 µM (active).
For `COc1ccc(COC(=O)NC(C(=O)O)c2ccccc2)cc1` (centres undefined), the Potency was “inactive”.
With `CCOC(=O)C1CCCN(C(=O)Cn2ncc3c(C)n(Cc4ccc(F)cc4)c(C)c3c2=O)C1` (centres undefined) the Potency was 14.6 µM (active).
In the case of `COc1ccc([C@H]2N[C@]3(CCCN(CC4CCCCC4)C3=O)[C@H]3C(=O)N(C)C(=O)[C@@H]23)cc1`, the Potency is reported as “inactive”.
With `CC(C)c1ccc(NS(=O)(=O)c2cn(C)c(=O)n(C)c2=O)cc1` the Potency was “inactive”.
With `COc1ccc(NC(=O)CCCc2nnc3n(CCC(C)C)c(=O)c4sccc4n23)c(OC)c1` the Potency was “inactive”.
In the case of `O=C(COC(=O)Cc1ccc(Br)cc1)Nc1ccc(N2CCOCC2)cc1`, the Potency is reported as “inactive”.
For `CCNC(=S)Nc1ccc(OC(F)(F)F)cc1`, the Potency was “inactive”.
In the case of `CN1CCC(=O)N([C@H](CO)Cc2ccccc2)CC1`, the Potency is reported as “inactive”.
In the case of `CCCCCCCC1(C)NC(=O)N(CC(=O)Nc2cc(C)on2)C1=O` (centres undefined), the Potency is reported as “inactive”.
